In PubChem BioAssay (NCI):
This is part of a sample that, as a whole, favours compounds with a hit. Of some 83,000 tested, about 20% had one in any assay.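 How to read the values: 0–100, growth inhibition (40 = 60% inhibited); 0, no net growth; -100 to 0, cell death (-40 = 40% of starting cells died; -100 = all dead).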 Unmarked numbers belong to inactive results. Active and inactive are the calls of the source. The calls were made as follows: active = growth percent below 10; inactive = the rest.

Tests used:
Assay in all cases: NCI-60 one-dose screen, 48 h (100 = growth as untreated, 0 = no growth, -100 = all killed)
Conditions in all cases: 10 µM unless noted
[1] = test system: NCI-H23 lung
[2] = test system: NCI-H226 lung
[3] = test system: NCI-H322M lung
[4] = test system: HOP-62 NSCLC
[5] = test system: NCI-H460 lung
[6] = test system: HOP-92 NSCLC
[7] = test system: NCI-H522 lung
[8] = test system: A549/ATCC NSCLC
[9] = test system: 786-0 renal
[10] = test system: COLO 205 colon
[11] = test system: DU-145 prostate
[12] = test system: K-562 leukemia
[13] = test system: MALME-3M melanoma
[14] = test system: RXF 393 renal
[15] = test system: SF-268 CNS
[16] = test system: SF-295 CNS
[17] = test system: SF-539 CNS
[18] = test system: UACC-257 melanoma
[19] = test system: MDA-MB-231 breast

SMILES | growth [1] | growth [2] | growth [3] | growth [4] | growth [5] | growth [6] | growth [7] | growth [8] | growth [9] | growth [10] | growth [11] | growth [12] | growth [13] | growth [14] | growth [15] | growth [16] | growth [17] | growth [18] | growth [19]
COc1cc(NC(=O)c2cccc(-c3cc(=O)c4c(O)c(OC)c(OC)cc4o3)c2)cc(OC)c1OC | 34.9% | 7.69% (active) | 74.4% | 11.7% | 53.8% | 56.1% | 41.2% | 40.5% | 66.3% | 67.7% | 57.3% | 54.5% | 51% | 75% | 61.9% | 61.5% | 51.7% | 66.1% | 
O=C(O)C1C[C@](O)(c2ccc(F)cc2)[C@@H](c2ccc(F)cc2)O1 (some centres undefined) | 91.4% | 122% | 121% | 90.3% | 101% | 78.2% | 91.5% | 112% | 95.6% | 110% | 139% | 89.3% | 113% |  | 117% | 94.2% | 125% | 111% | 115%
N#Cc1c(N)nc2c(nnn2-c2cccc(Br)c2)c1N | 89.5% | 95.7% | 97.6% | 94.8% | 97.1% | 82.2% | 86% | 92.6% | 105% | 105% | 109% |  | 115% | 111% | 97.1% | 107% | 105% | 106% | 89%
C=C1C(=O)O[C@H]2[C@H]1CC/C(COC(=O)/C=C\C(=O)NCc1ccc(Cn3c(=O)sn(-c4ccc(Cl)cc4)c3=O)cc1)=C\CC[C@@]1(C)O[C@@H]21 | -63.6% (active) | -58.9% (active) | -18.5% (active) | -34.7% (active) | -73.2% (active) | -66.7% (active) | -55.9% (active) | -43.7% (active) | -82.5% (active) | -45% (active) | -94.7% (active) | -20.5% (active) | -93.1% (active) |  | -74.4% (active) | 56.2% | -100% (active) | -64.8% (active) | -86.1% (active)
COc1ccc(NC(=O)c2cccc(-c3cc(=O)c4c(O)c(OC)c(OC)cc4o3)c2)cc1 | 91.3% | 91.9% | 99.5% | 72.2% | 92.7% | 23.6% | 79.4% | 81.3% | 43% | 97.6% | 96.9% | 91.8% | 80.6% | 92% | 54.6% | 104% | 56.1% | 79.2% | 
Clc1ccc(/C=C/c2nc(Nc3ccc(Cl)cc3)c3ccccc3n2)cc1 | 93.1% | 92.6% | 96.4% | 120% | 103% | 107% | 90.8% | 102% | 102% | 112% | 118% | 103% | 105% |  | 102% | 100% | 96.1% | 98.9% | 93.7%
CO/C(=C1/NC(=O)C(Cc2ccc(O)c(Br)c2)N(C)C(=O)C(C)NC(=O)CCC/C=C(\C)CCC(C)OC1=O)c1ccccc1 (centres undefined) | 25.1% | -33.9% (active) | -34.3% (active) | -19.7% (active) | -22.1% (active) | -53.9% (active) | -61.1% (active) | -49.5% (active) | -35.6% (active) | 7.23% (active) | -17.3% (active) | 6.13% (active) |  | -79.5% (active) | -43.6% (active) | -65.3% (active) | -52.3% (active) | -54% (active) | -31.3% (active)
O=C(Nc1ccccc1)c1sc(-c2cccc(C(F)(F)F)c2)cc1O | 54.1% | 80.1% | 77.1% | 79.5% | 49.4% | -7.04% (active) | 39.6% | 64.2% | 89.6% | 107% | 82.4% |  | 81.4% | 102% | 82.8% | 82.9% | 42.2% | 46.9% | 91.9%
